Substitutions are numbered along the chain they refer to; changes in the protein carry UniProt numbers. In all, about 16,000 sequences were measured (“ka relative to ugcaugu”: median about 0.0091, highest 2% from about 0.032 on). The sample as a whole holds a higher share of the highest values than the screen did.
T1: RBFOX1 RRM (Homo sapiens, UniProt Q9NWB1 109-208)
T1 sequence: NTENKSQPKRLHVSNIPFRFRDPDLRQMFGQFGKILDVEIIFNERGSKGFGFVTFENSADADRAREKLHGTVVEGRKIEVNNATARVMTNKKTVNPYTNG

B1: AACCAGU (DNA:RNA)
RNA: GGGAGACCGGAAUUCAGAUUGUCCAACCAGUUUAAAUCCCGUCGUAGCCACCA
DNA 1: CAATCTGAATTCCGGTCTCCC
DNA 2: TGGTGGCTACGACGGGATT
B2: AAUAAUU (DNA:RNA)
RNA: B1 RNA with C27U, C28A, G30U
DNA 1: CAATCTGAATTCCGGTCTCCC
DNA 2: TGGTGGCTACGACGGGATT
B3: UGUGACC (DNA:RNA)
RNA: B1 RNA with A25U, A26G, C27U, C28G, G30C, U31C
DNA 1: CAATCTGAATTCCGGTCTCCC
DNA 2: TGGTGGCTACGACGGGATT
B4: CAAGGCG (DNA:RNA)
RNA: B1 RNA with A25C, C27A, C28G, A29G, G30C, U31G
DNA 1: CAATCTGAATTCCGGTCTCCC
DNA 2: TGGTGGCTACGACGGGATT
B5: CUCGCUC (DNA:RNA)
RNA: B1 RNA with A25C, A26U, C28G, A29C, G30U, U31C
DNA 1: CAATCTGAATTCCGGTCTCCC
DNA 2: TGGTGGCTACGACGGGATT
B6: UUUUCCG (DNA:RNA)
RNA: GGGAGACCGGAAUUCAGAUUGUCCUUUUCCGUUAAAUCCCGUCGUAGCCACCA
DNA 1: CAATCTGAATTCCGGTCTCCC
DNA 2: TGGTGGCTACGACGGGATT
B7: CAUCAAA (DNA:RNA)
RNA: B1 RNA with A25C, C27U, G30A, U31A
DNA 1: CAATCTGAATTCCGGTCTCCC
DNA 2: TGGTGGCTACGACGGGATT
B8: GCCGGCC (DNA:RNA)
RNA: B1 RNA with A25G, A26C, C28G, A29G, G30C, U31C
DNA 1: CAATCTGAATTCCGGTCTCCC
DNA 2: TGGTGGCTACGACGGGATT
B9: UACAGCU (DNA:RNA)
RNA: B1 RNA with A25U, C28A, A29G, G30C
DNA 1: CAATCTGAATTCCGGTCTCCC
DNA 2: TGGTGGCTACGACGGGATT
B10: CUGCAUG (DNA:RNA)
RNA: B1 RNA with A25C, A26U, C27G, G30U, U31G
DNA 1: CAATCTGAATTCCGGTCTCCC
DNA 2: TGGTGGCTACGACGGGATT
B11: UGCAUUU (DNA:RNA)
RNA: B1 RNA with A25U, A26G, C28A, A29U, G30U
DNA 1: CAATCTGAATTCCGGTCTCCC
DNA 2: TGGTGGCTACGACGGGATT
B12: CUGCAUA (DNA:RNA)
RNA: B1 RNA with A25C, A26U, C27G, G30U, U31A
DNA 1: CAATCTGAATTCCGGTCTCCC
DNA 2: TGGTGGCTACGACGGGATT
B13: UGCAUGU (DNA:RNA)
RNA: B1 RNA with A25U, A26G, C28A, A29U
DNA 1: CAATCTGAATTCCGGTCTCCC
DNA 2: TGGTGGCTACGACGGGATT
B14: CUGCAUC (DNA:RNA)
RNA: B1 RNA with A25C, A26U, C27G, G30U, U31C
DNA 1: CAATCTGAATTCCGGTCTCCC
DNA 2: TGGTGGCTACGACGGGATT
B15: UGCAUAU (DNA:RNA)
RNA: B1 RNA with A25U, A26G, C28A, A29U, G30A
DNA 1: CAATCTGAATTCCGGTCTCCC
DNA 2: TGGTGGCTACGACGGGATT
B16: GCUGUAU (DNA:RNA)
RNA: B1 RNA with A25G, A26C, C27U, C28G, A29U, G30A
DNA 1: CAATCTGAATTCCGGTCTCCC
DNA 2: TGGTGGCTACGACGGGATT
B17: AUACGAU (DNA:RNA)
RNA: B1 RNA with A26U, C27A, A29G, G30A
DNA 1: CAATCTGAATTCCGGTCTCCC
DNA 2: TGGTGGCTACGACGGGATT
B18: AUUCUCC (DNA:RNA)
RNA: B6 RNA with U25A, U28C, C29U, G31C
DNA 1: CAATCTGAATTCCGGTCTCCC
DNA 2: TGGTGGCTACGACGGGATT
B19: CACCUGC (DNA:RNA)
RNA: B1 RNA with A25C, A29U, U31C
DNA 1: CAATCTGAATTCCGGTCTCCC
DNA 2: TGGTGGCTACGACGGGATT
B20: GGGUCGU (DNA:RNA)
RNA: B1 RNA with A25G, A26G, C27G, C28U, A29C
DNA 1: CAATCTGAATTCCGGTCTCCC
DNA 2: TGGTGGCTACGACGGGATT
B21: GGGUCCG (DNA:RNA)
RNA: B6 RNA with U25G, U26G, U27G
DNA 1: CAATCTGAATTCCGGTCTCCC
DNA 2: TGGTGGCTACGACGGGATT
B22: GGGGUCG (DNA:RNA)
RNA: B6 RNA with U25G, U26G, U27G, U28G, C29U
DNA 1: CAATCTGAATTCCGGTCTCCC
DNA 2: TGGTGGCTACGACGGGATT
B23: CGGGUAC (DNA:RNA)
RNA: GGGAGACCGGAAUUCAGAUUGUCCCGGGUACUUAAAUCCCGUCGUAGCCACCA
DNA 1: CAATCTGAATTCCGGTCTCCC
DNA 2: TGGTGGCTACGACGGGATT
B24: GGGGUCC (DNA:RNA)
RNA: B23 RNA with C25G, A30C
DNA 1: CAATCTGAATTCCGGTCTCCC
DNA 2: TGGTGGCTACGACGGGATT
B25: GUACUCU (DNA:RNA)
RNA: B1 RNA with A25G, A26U, C27A, A29U, G30C
DNA 1: CAATCTGAATTCCGGTCTCCC
DNA 2: TGGTGGCTACGACGGGATT
B26: GGGGAGA (DNA:RNA)
RNA: B23 RNA with C25G, U29A, A30G, C31A
DNA 1: CAATCTGAATTCCGGTCTCCC
DNA 2: TGGTGGCTACGACGGGATT
B27: GGGUACU (DNA:RNA)
RNA: B1 RNA with A25G, A26G, C27G, C28U, G30C
DNA 1: CAATCTGAATTCCGGTCTCCC
DNA 2: TGGTGGCTACGACGGGATT
B28: CGUACUC (DNA:RNA)
RNA: B23 RNA with G27U, G28A, U29C, A30U
DNA 1: CAATCTGAATTCCGGTCTCCC
DNA 2: TGGTGGCTACGACGGGATT
B29: GGUACUC (DNA:RNA)
RNA: B23 RNA with C25G, G27U, G28A, U29C, A30U
DNA 1: CAATCTGAATTCCGGTCTCCC
DNA 2: TGGTGGCTACGACGGGATT
B30: GGGGUAC (DNA:RNA)
RNA: B23 RNA with C25G
DNA 1: CAATCTGAATTCCGGTCTCCC
DNA 2: TGGTGGCTACGACGGGATT
B31: CGGGUCG (DNA:RNA)
RNA: B23 RNA with A30C, C31G
DNA 1: CAATCTGAATTCCGGTCTCCC
DNA 2: TGGTGGCTACGACGGGATT

Target: T1, RBFOX1 RRM
Test: EMSA; HiTS-Eq, 1 nM pool, 10 min; buffer printed only for the single-RNA assays: 10 mM Tris pH 7.5, 150 mM NaCl, 3.4 mM EDTA, 0.001% NP-40, 30 C
Settings: tags: His6 N-terminal (pET28a); label: 5' 32P
Summary of the method: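 A pool of RNA with 7 randomized nucleotides, 5′-radiolabelled and with DNA-annealed flanks, was equilibrated at 1 nM for 10 min in 50 µL with purified RbFox RRM, wild type or mutant, across increasing protein concentrations. Free RNA was separated by 8% native PAGE, excised, reverse-transcribed, barcoded by PCR and sequenced. Relative association constants were obtained from read-count changes of each RNA species versus the control reaction and normalised to the cognate motif.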

Binder	binding signal
B1	0.000945 KA relative to UGCAUGU
B2	0.00136 KA relative to UGCAUGU
B3	0.0155 KA relative to UGCAUGU
B4	0.00837 KA relative to UGCAUGU
B5	0.00968 KA relative to UGCAUGU
B6	0.0112 KA relative to UGCAUGU
B7	0.00054 KA relative to UGCAUGU
B8	0.0116 KA relative to UGCAUGU
B9	0.00395 KA relative to UGCAUGU
B10	1.04 KA relative to UGCAUGU
B11	0.0179 KA relative to UGCAUGU
B12	0.017 KA relative to UGCAUGU
B13	1 KA relative to UGCAUGU
B14	0.0212 KA relative to UGCAUGU
B15	0.0115 KA relative to UGCAUGU
B16	0.013 KA relative to UGCAUGU

Binder	binding signal
B17	0.00313 KA relative to UGCAUGU
B18	0.00179 KA relative to UGCAUGU
B19	0.00791 KA relative to UGCAUGU
B20	0.0214 KA relative to UGCAUGU
B21	0.0257 KA relative to UGCAUGU
B22	0.0492 KA relative to UGCAUGU
B23	0.0309 KA relative to UGCAUGU
B24	0.0259 KA relative to UGCAUGU
B25	0.0101 KA relative to UGCAUGU
B26	0.0242 KA relative to UGCAUGU
B27	0.0165 KA relative to UGCAUGU
B28	0.00584 KA relative to UGCAUGU
B29	0.032 KA relative to UGCAUGU
B30	0.0356 KA relative to UGCAUGU
B31	0.0322 KA relative to UGCAUGU
